Experimental data from PubChem BioAssay (NCI).
This is part of a sample that, as a whole, favours compounds with a hit. Of some 83,000 tested, about 20% had one in any assay.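 Activity criterion: percent growth below 10, measured after cells in 96-well plates were exposed to a single compound concentration for 48 hours.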 Calls of active or inactive are those of the source.

Tested on: COLO 205 colon
Experiment: NCI-60 one-dose screen, 48 h (100 = growth as untreated, 0 = no growth, -100 = all killed)
Settings: 10 µM unless noted

Compound	growth
CC(=O)O[C@H]1C(=O)[C@@]2(C)C([C@H](OC(=O)c3ccccc3)[C@]3(O)C[C@H](OC(=O)[C@H](O)[C@@H](NC(=O)c4ccccc4)c4ccccc4)C(C)=C1C3(C)C)[C@]1(OC(C)=O)CO[C@@H]1C[C@@H]2O (stereo not given in full)	1.91% (active)
CCCCCCCC/C=C/CCCCCCCC1=NC(C)(C)CN1CC(C)O (stereo not given)	-91.3% (active)
C/C(=C\CCc1ccsc1)CC/C=C(\C)CCCN1CCN(CCO)CC1	-9.2% (active)
CN1COc2ccc3ccccc3c2C1	133% (inactive)
COc1ccc(-c2cnnn2-c2cc(OC)c3c(c2)OCO3)cc1	-80.4% (active)
CCN(CC)CCCCNc1c2ccccc2[n+](C)c2c1[nH]c1ccccc12	-65.9% (active)
Nc1ccccc1-c1ccc([N+](=O)[O-])cc1	23.8% (inactive)
O=C(OC[C@H]1O[C@H](OC(=O)c2cc(O)c(O)c(OC(=O)c3cc(O)c(O)c(O)c3)c2)[C@H](OC(=O)c2cc(O)c(O)c(OC(=O)c3cc(O)c(O)c(O)c3)c2)[C@@H](OC(=O)c2cc(O)c(O)c(OC(=O)c3cc(O)c(O)c(O)c3)c2)[C@@H]1OC(=O)c1cc(O)c(O)c(OC(=O)c2cc(O)c(O)c(O)c2)c1)c1cc(O)c(O)c(OC(=O)c2cc(O)c(O)c(O)c2)c1	55.1% (inactive)
NS(=O)(=O)c1ccc(NC2=C(Cl)C(=O)c3ccccc3C2=O)cc1	95.2% (inactive)
Cc1cc2c(C#N)n3c(c2cc1C)C(=O)C(c1ccccc1)Oc1ccccc1-3 (stereo not given)	56.6% (inactive)
CN(C)c1nc(N)nc(Cn2c(-c3nonc3N)nc3ccccc32)n1	83.7% (inactive)
COC(=O)[C@]1(C(C)C)N[C@H](c2cn(-c3ccccc3)nc2-c2ccccc2)[C@@H]2C(=O)N(c3ccc(Cl)cc3)C(=O)[C@@H]21	106% (inactive)
CCOC(=O)/C(=C/c1ccccc1)C(=O)c1ccccc1	95.4% (inactive)
Cn1cnc([N+](=O)[O-])c1S(=O)(=O)Oc1ccc(Cl)cc1	-90% (active)
O=C(/C=C/c1ccccc1Cl)c1ccc(O)cc1	90% (inactive)
O=C(Cc1ccccn1)C(F)(F)C(F)(F)C(F)(F)F	127% (inactive)
Cn1c(=O)c2nc(SCc3ccccc3)n(C)c2n(C)c1=O	104% (inactive)
O=C(/C(=C/c1cccc([N+](=O)[O-])c1)c1ccccc1)c1ccccc1	86.3% (inactive)
CCCCCCCC/C=C\CCCCCCCCOc1ccccc1CC(=O)NCC[N+]1(C)CCCC1	43.1% (inactive)
O=NC1CC=CCC1c1ccccc1 (stereo not given)	117% (inactive)
CCC(C)(C)C(=O)O[C@H]1C[C@@H](C)C=C2C=C[C@H](C)[C@H](CC[C@@H]3C[C@@H](O)CC(=O)O3)[C@H]21	68.3% (inactive)
COc1ccc2[nH]cc(/C=C3/C(=O)Nc4ccc(F)cc43)c2c1	97.7% (inactive)
C[C@]12CC[C@@H]3c4ccc(O)cc4CC[C@H]3[C@@H]1CC[C@@H]2NS(=O)(=O)c1cccc(Br)c1	64.7% (inactive)
CCC1=C(c2ccc(OC)cc2)C(C)(C)Oc2c1ccc(O)c2CN1CCCC1	77.1% (inactive)
CN(C)c1ccc(/C=C\c2ccnc3ccccc23)cc1	81.2% (inactive)

Tested on: DU-145 prostate
Experiment: as above
Settings: 10 µM unless noted

Compound	growth
CC(=O)O[C@H]1C(=O)[C@@]2(C)C([C@H](OC(=O)c3ccccc3)[C@]3(O)C[C@H](OC(=O)[C@H](O)[C@@H](NC(=O)c4ccccc4)c4ccccc4)C(C)=C1C3(C)C)[C@]1(OC(C)=O)CO[C@@H]1C[C@@H]2O (stereo not given in full)	-36.8% (active)
CCCCCCCC/C=C/CCCCCCCC1=NC(C)(C)CN1CC(C)O (stereo not given)	69.2% (inactive)
COc1cc(C2NC(c3ccc(Cl)cc3)C(C)C(=NC(=O)c3cnccn3)C2C)cc(OC)c1OC (stereo not given)	115% (inactive)
C[C@@H]1CC[C@H]2[C@@H](C)C(O)O[C@@H]3O[C@]4(C)CC[C@@H]1[C@]32OO4 (stereo not given in full)	75.1% (inactive)
C/C(=C\CCc1ccsc1)CC/C=C(\C)CCCN1CCN(CCO)CC1	76.4% (inactive)
CN1COc2ccc3ccccc3c2C1	107% (inactive)
COc1ccc(-c2cnnn2-c2cc(OC)c3c(c2)OCO3)cc1	12.8% (inactive)
Nc1c2ccccc2nc2ccccc12 (tested in a mixture with another compound)	19.4% (inactive)
CCOC(=O)C1=C(C)N2C(=NC3=C(CCC/C3=C\c3ccc(Cl)cc3)C2c2ccc(Cl)cc2)S1 (stereo not given)	-0.137% (active)
C=C(C)[C@H]1CC/C(C)=C/CC[C@]2(C)O[C@H]2CC/C(C=O)=C\C1O (stereo not given in full)	106% (inactive)
CCN(CC)CCCCNc1c2ccccc2[n+](C)c2c1[nH]c1ccccc12	-0.206% (active)
Nc1ccccc1-c1ccc([N+](=O)[O-])cc1	59.3% (inactive)
Cc1ccc(NC(=O)Nc2ccc(-c3cccnc3)cc2N2CCC(CO)CC2)cc1	29.8% (inactive)
NNC(=O)C1CC2c3ccccc3C1c1ccccc12 (stereo not given)	115% (inactive)
O=C(OC[C@H]1O[C@H](OC(=O)c2cc(O)c(O)c(OC(=O)c3cc(O)c(O)c(O)c3)c2)[C@H](OC(=O)c2cc(O)c(O)c(OC(=O)c3cc(O)c(O)c(O)c3)c2)[C@@H](OC(=O)c2cc(O)c(O)c(OC(=O)c3cc(O)c(O)c(O)c3)c2)[C@@H]1OC(=O)c1cc(O)c(O)c(OC(=O)c2cc(O)c(O)c(O)c2)c1)c1cc(O)c(O)c(OC(=O)c2cc(O)c(O)c(O)c2)c1	30.3% (inactive)
NS(=O)(=O)c1ccc(NC2=C(Cl)C(=O)c3ccccc3C2=O)cc1	142% (inactive)
CCOC(=O)C1=C(COCCN)NC(C)=C(C(=O)OC)C1c1ccccc1Cl (stereo not given)	98.6% (inactive)
Cc1cc2c(C#N)n3c(c2cc1C)C(=O)C(c1ccccc1)Oc1ccccc1-3 (stereo not given)	64.4% (inactive)

Compound	growth
CN(C)c1nc(N)nc(Cn2c(-c3nonc3N)nc3ccccc32)n1	109% (inactive)
COC(=O)[C@]1(C(C)C)N[C@H](c2cn(-c3ccccc3)nc2-c2ccccc2)[C@@H]2C(=O)N(c3ccc(Cl)cc3)C(=O)[C@@H]21	111% (inactive)
CCOC(=O)/C(=C/c1ccccc1)C(=O)c1ccccc1	50.3% (inactive)
Cn1cnc([N+](=O)[O-])c1S(=O)(=O)Oc1ccc(Cl)cc1	81.5% (inactive)
O=C(/C=C/c1ccccc1Cl)c1ccc(O)cc1	-7.3% (active)
O=C(Cc1ccccn1)C(F)(F)C(F)(F)C(F)(F)F	112% (inactive)
Cn1c(=O)c2nc(SCc3ccccc3)n(C)c2n(C)c1=O	117% (inactive)
O=C(/C(=C/c1cccc([N+](=O)[O-])c1)c1ccccc1)c1ccccc1	19.8% (inactive)
CCCCCCCC/C=C\CCCCCCCCOc1ccccc1CC(=O)NCC[N+]1(C)CCCC1	90.8% (inactive)
O=C(C(=O)N1CCCCC1)c1ccc(OC2OC(CO)C(O)C(O)C2O)cc1 (stereo not given)	115% (inactive)
O=NC1CC=CCC1c1ccccc1 (stereo not given)	124% (inactive)
CCC(C)(C)C(=O)O[C@H]1C[C@@H](C)C=C2C=C[C@H](C)[C@H](CC[C@@H]3C[C@@H](O)CC(=O)O3)[C@H]21	95.3% (inactive)
COc1ccc2[nH]cc(/C=C3/C(=O)Nc4ccc(F)cc43)c2c1	95.3% (inactive)
C[C@]12CC[C@@H]3c4ccc(O)cc4CC[C@H]3[C@@H]1CC[C@@H]2NS(=O)(=O)c1cccc(Br)c1	75% (inactive)
NC(=O)NN=C(C1CC1)C1CC1	116% (inactive)
CCC1=C(c2ccc(OC)cc2)C(C)(C)Oc2c1ccc(O)c2CN1CCCC1	64.8% (inactive)
CN(C)c1ccc(/C=C\c2ccnc3ccccc23)cc1	85.1% (inactive)
